Reference: PubChem BioAssay
Calls of active or inactive are those of the source.

Legend:
[1] = test system: PRMT1 (protein arginine N-methyltransferase 1); test: PRMT1 binders on small-molecule microarrays, primary screen, biochemical, small-molecule microarray, 635 nm fluorescence (AID 1088); settings: small-molecule microarray binding, higher = more signal;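 also: binding of Prmt1 protein to compounds spotted on small-molecule microarray slides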
[2] = yeast growth modulation, basal conditions, primary screen, YJM789 clinical isolate, OD600, 24 h (AID 1089);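 also: growth of clinical yeast isolate S. cerevisiae YJM 789 seeded 1000 cells per well; test concentration not given here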; settings: S. cerevisiae YJM789 growth, higher = more signal, called active from +8 up or from −8 down
[3] = fission yeast growth modulation, primary screen, strain 972, OD600, 24 h, no modulator (AID 1090);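 also: basal condition with compound alone and no growth modifier present; test concentration not given here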; settings: S. pombe 972 growth, higher = more signal, called active from +8 up or from −8 down
[4] = S. cerevisiae growth modulation with rapamycin, primary screen, strain BY4716, OD600, 96 h (AID 1091); settings: higher = more signal, called active from +8 up or from −8 down; also: test concentration not given here
[5] = molecular target: Torsin-1A-interacting protein 2 (Homo sapiens) (UniProt Q8NFQ8); test: LULL1 binders on small-molecule microarray, primary screen, cell lysate, human LULL1 lysate, 635/667 nm fluorescence (AID 1092); settings: hLULL1 lysate binding, 635 nm fluorescence, higher = more signal;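 also: probe is lysate of COS7 cells overexpressing human LULL1; score merges per-feature 667 nm fluorescence with signal-to-noise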
[6] = E. coli growth modulation, two-sided OD650, primary screen, E. coli filamentation project, strain DRC41, 24 h (AID 1093); settings: OD650, 24 h, higher = more signal, called active from +8 up or from −8 down;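 also: MC1000 strain lacking acrAB efflux and sulA so SOS filamentation is blocked; test concentration not given here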
[7] = small-molecule microarray binders of probe aLefty2, primary screen, biochemical, biotinylated probe, 635/667 nm fluorescence (AID 1094); settings: higher = more signal;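 also: score merges spot fluorescence near 667 nm with spot signal-to-noise ratio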
[8] = test system: Noggin (protein binding on small-molecule microarray); test: Noggin binders on small-molecule microarray, primary screen, biochemical, 635/667 nm fluorescence (AID 1095); settings: 635 nm fluorescence, higher = more signal;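 also: score merges 667 nm feature fluorescence with signal to noise over triplicate slides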
[9] = molecular target: Neurogenic locus notch homolog protein 3 (Homo sapiens) (UniProt Q9UM47); test: NOTCH3 binders on small-molecule microarray, primary screen, biochemical, 635/667 nm fluorescence (AID 1096); settings: NOTCH3 binding, 635 nm fluorescence, higher = more signal
[10] = small-molecule microarray binders of probe aEGFR, primary screen, biochemical, biotinylated probe, 635/667 nm fluorescence (AID 1097); settings: higher = more signal;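 also: probe is a biotinylated anti-EGFR antibody binding compounds printed on slides; score combines fluorescence near 667 nm and signal to noise of each spot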

Neurogenic locus notch homolog protein 3 (Homo sapiens), sequence (Q9UM47 whole entry, looked up): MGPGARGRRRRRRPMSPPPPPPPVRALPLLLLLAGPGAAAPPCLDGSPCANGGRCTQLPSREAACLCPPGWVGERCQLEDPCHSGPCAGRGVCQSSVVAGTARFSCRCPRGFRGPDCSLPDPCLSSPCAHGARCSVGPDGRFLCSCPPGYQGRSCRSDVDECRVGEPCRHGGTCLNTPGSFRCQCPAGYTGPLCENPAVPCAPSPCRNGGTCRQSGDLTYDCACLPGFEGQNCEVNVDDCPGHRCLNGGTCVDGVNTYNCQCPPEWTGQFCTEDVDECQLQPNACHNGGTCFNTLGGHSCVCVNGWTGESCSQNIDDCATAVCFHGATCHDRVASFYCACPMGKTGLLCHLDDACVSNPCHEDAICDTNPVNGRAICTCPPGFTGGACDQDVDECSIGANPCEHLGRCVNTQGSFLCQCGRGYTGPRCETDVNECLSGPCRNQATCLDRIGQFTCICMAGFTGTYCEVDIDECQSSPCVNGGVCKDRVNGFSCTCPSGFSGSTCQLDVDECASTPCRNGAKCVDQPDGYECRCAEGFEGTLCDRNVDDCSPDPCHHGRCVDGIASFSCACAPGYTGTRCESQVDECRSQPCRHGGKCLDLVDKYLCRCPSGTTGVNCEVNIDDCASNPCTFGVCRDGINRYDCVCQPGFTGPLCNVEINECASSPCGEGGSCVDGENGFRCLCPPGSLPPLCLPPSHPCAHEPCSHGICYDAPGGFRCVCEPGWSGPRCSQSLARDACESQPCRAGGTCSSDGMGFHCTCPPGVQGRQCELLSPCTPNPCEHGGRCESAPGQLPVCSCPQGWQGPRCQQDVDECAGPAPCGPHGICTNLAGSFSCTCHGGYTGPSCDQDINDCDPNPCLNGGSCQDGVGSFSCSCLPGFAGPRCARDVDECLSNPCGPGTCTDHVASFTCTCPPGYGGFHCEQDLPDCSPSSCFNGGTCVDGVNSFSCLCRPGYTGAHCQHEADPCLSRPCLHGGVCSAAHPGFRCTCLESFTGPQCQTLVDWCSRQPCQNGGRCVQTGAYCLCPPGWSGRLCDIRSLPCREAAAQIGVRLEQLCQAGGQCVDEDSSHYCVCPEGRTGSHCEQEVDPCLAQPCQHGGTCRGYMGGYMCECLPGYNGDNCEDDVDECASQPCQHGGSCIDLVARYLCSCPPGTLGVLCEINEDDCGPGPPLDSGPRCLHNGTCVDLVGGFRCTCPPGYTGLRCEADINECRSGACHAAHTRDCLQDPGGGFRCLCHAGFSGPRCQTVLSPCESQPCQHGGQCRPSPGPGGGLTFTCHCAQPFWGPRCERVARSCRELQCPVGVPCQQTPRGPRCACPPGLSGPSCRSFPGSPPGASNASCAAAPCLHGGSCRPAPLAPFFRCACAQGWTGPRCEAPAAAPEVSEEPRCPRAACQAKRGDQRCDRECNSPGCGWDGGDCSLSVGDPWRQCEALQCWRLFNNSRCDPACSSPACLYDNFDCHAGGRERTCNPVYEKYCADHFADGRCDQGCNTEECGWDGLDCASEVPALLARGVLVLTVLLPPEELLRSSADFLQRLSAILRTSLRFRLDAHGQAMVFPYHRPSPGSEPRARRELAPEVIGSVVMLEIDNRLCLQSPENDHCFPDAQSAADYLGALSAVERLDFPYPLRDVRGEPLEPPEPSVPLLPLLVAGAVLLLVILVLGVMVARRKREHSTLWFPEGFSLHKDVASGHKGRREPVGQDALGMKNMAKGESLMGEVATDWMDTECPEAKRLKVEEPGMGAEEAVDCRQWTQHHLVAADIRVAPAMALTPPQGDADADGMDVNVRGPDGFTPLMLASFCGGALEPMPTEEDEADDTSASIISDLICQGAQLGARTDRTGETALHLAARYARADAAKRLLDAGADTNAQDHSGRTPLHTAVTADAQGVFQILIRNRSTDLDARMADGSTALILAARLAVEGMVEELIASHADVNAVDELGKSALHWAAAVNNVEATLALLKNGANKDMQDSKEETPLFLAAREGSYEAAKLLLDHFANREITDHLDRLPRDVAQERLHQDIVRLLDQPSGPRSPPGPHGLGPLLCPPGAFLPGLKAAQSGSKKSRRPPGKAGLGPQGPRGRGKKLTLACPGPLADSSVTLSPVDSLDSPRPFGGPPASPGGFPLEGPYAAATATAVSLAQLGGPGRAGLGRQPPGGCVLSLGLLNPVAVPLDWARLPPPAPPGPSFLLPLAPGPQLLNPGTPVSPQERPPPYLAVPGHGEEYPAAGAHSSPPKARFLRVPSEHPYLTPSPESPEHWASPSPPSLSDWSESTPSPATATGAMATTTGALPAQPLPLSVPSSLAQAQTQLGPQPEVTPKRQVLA
Torsin-1A-interacting protein 2 (Homo sapiens), sequence (Q8NFQ8 whole entry, looked up): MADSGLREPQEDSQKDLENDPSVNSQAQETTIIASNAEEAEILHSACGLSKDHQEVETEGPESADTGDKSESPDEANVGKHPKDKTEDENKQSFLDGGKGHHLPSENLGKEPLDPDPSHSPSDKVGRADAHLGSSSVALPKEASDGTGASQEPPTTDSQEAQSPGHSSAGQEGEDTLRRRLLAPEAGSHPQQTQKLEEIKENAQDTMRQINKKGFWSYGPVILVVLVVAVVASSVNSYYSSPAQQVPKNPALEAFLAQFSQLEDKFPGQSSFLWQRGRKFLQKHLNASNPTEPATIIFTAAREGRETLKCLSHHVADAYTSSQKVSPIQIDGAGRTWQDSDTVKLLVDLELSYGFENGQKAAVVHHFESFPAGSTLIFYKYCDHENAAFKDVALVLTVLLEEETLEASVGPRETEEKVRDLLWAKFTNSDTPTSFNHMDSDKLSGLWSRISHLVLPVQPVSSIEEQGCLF

Row | SMILES | composite z-score [1] | z-score [2] | z-score [3] | z-score [4] | composite z-score [5] | z-score [6] | composite z-score [7] | composite z-score [8] | composite z-score [9] | composite z-score [10]
1 | COC(=O)[C@H]1COC(c2ccc(OCCCO)cc2)=N1 | -0.152 | -0.488 (inactive) | -0.888 (inactive) | -0.606 (inactive) | 3.59 | 0.332 (inactive) | 0.267 | -0.37 | -0.607 | -0.0947
2 | CCN1C(=O)[C@H]2[C@H]3[C@H](O)[C@H](O)CC(=NOCc4ccccc4)[C@H]3CC[C@H]2C1=O | -0.204 | -0.896 (inactive) | -0.337 (inactive) | -0.262 (inactive) | 0.21 | 0.632 (inactive) | -0.386 | 0.863 | 0.469 | -0.0953
3 | CCOC(=O)[C@H](Cc1ccccc1)NC(=O)CCC1CC(OC(=O)NCCc2ccc(F)cc2)CC2(CCCC(COC(=O)NCC(c3ccccc3)c3ccccc3)O2)O1 (stereo not given in full) | 1.57 | 0.378 (inactive) | 0.745 (inactive) | -0.436 (inactive) | 2.18 | 0.0565 (inactive) | -0.199 | 0.538 | 1.14 | -0.139
4 | CCN1C(=O)[C@H]2[C@H]3[C@H](O)[C@H](O)CC(=NOC(C)CN4CCCCc5nc(C)c(C)cc54)[C@@H]3CC[C@H]2C1=O (stereo not given in full) | 0.708 | 0.12 (inactive) | 0.634 (inactive) | 0.403 (inactive) | -0.414 | 1.03 (inactive) | -0.0977 | 0.732 | 0.398 | 0.126
5 | CS(=O)(=O)CCOC(=O)C1=CC(CCCO)=CC(c2cccs2)N(Cc2cccc(OC(F)(F)F)c2)C=C1C(=O)OCCS(C)(=O)=O (stereo not given) | 1.57 | -0.522 (inactive) | -2.82 (inactive) | -1.34 (inactive) | 2.17 | -0.0221 (inactive) | 0.0651 | 0.025 | 0.993 | 0.0269
6 | CC(C)=CCCC(C)=CCON=C1C[C@@H](O)[C@@H](O)[C@@H]2[C@@H]3C(=O)N(C[C@@H]4CCCO4)C(=O)[C@@H]3CC[C@@H]12 | 1.54 | -0.224 (inactive) | 0.574 (inactive) | -0.618 (inactive) | 2.34 | 0.325 (inactive) | -0.133 | 1.3 | 1.01 | -0.0556
7 | CC(C)CON=C1C[C@@H](O)[C@@H](O)[C@@H]2[C@@H]3C(=O)N(Cc4ccccc4)C(=O)[C@@H]3CC[C@@H]12 | 0.517 | -0.443 (inactive) | -0.264 (inactive) | -0.682 (inactive) | 0.434 | 0.354 (inactive) | -0.099 | 0.484 | 0.59 | -0.0679
8 | COc1ccccc1CN1C(=O)c2ccccc2[C@@H](C(=O)NCC(F)(F)F)[C@@H]1c1ccc(CO)cc1 | 1.55 | 0.21 (inactive) | 0.74 (inactive) | -0.296 (inactive) | 2.37 | 1.49 (inactive) | -0.107 | 1.11 | 1.06 | -0.179
9 | C[C@@H]1C=CCC(=O)OC[C@H](C)C(=O)N[C@@H](C)C(=O)OC1 | 0.552 | 0.664 (inactive) | 0.406 (inactive) | -0.113 (inactive) | -0.412 | 0.715 (inactive) | -0.293 | 0.828 | 0.254 | 0.0886
10 | CC(C)=NOCc1cccc(-c2cc(-c3ccccc3)no2)c1 | 1.27 | -0.366 (inactive) | -21 (active) | -0.442 (inactive) | 1.18 | 0.533 (inactive) | -0.0375 | 0.7 | 0.881 | 0.161
11 | CC(C)(C)N1CC=CC23O[C@@H]4C=CCCOC(=O)C4[C@H]2C(=O)N(CCCCCO)[C@@H]3C1=O (stereo not given in full) | 0.937 | 0.37 (inactive) | 0.501 (inactive) | -0.215 (inactive) | 1.74 | 0.261 (inactive) | -0.13 | 0.304 | 0.0136 | 0.0912
12 | COCCCNC(=O)[C@@]1(Sc2ccc(C)cc2)CC(=O)N(Cc2ccccc2)[C@@H]1c1ccc(CO)cc1I | 0.785 | -1.69 (inactive) | -2.82 (inactive) | 0.999 (inactive) | 0.936 | 0.248 (inactive) | 0.556 | -1.53 | -1 | 0.0097
13 | COc1ccc(CCNC(=O)[C@@H]2c3ccccc3C(=O)N(c3ccc(C)cn3)[C@H]2c2ccc(CO)cc2)cc1 | 0.11 | -1.5 (inactive) | -0.436 (inactive) | -1.15 (inactive) | 3.23 | 0.604 (inactive) | 0.121 | -1.16 | -1.21 | -0.404
14 | CCOC(=O)CCN1C(=O)[C@H]2[C@H]3[C@H](O)[C@H](O)CC(=NOCc4ccccc4)[C@@H]3CC[C@H]2C1=O | 0.454 | -0.14 (inactive) | 0.116 (inactive) | -0.664 (inactive) | 0.175 | -0.961 (inactive) | -0.147 | 0.676 | 1 | -0.0597
15 | COc1ccc(O[C@H]2C=C[C@@H](c3ccccc3)O[C@@H]2COC(=O)CCC(C)=NOC[C@@H](C)[C@H](OCc2ccccc2)C(C)C)cc1 | -0.548 | 0.122 (inactive) | 0.329 (inactive) | -1.18 (inactive) | -0.694 | 0.17 (inactive) | -0.261 | -0.37 | -1.03 | -0.219
16 | CO[C@@H]1COC(=O)CC=C[C@@H](C)[C@@H]2C=C[C@H](O)[C@@H](COC(=O)[C@H](C)NC(=O)CC=C[C@H]1C)O2 | 1.54 | -0.653 (inactive) | -0.465 (inactive) | -1.36 (inactive) | -0.75 | 0.0967 (inactive) | -0.212 | 1.42 | 0.868 | 0.0231
17 | CCCC[C@H]1OB(O)C[C@H]2C1=C(C)C[C@H]1C(=O)N(C)C(=O)[C@H]12 | 0.95 | -0.334 (inactive) | -0.698 (inactive) | -0.762 (inactive) | 1.2 | -0.889 (inactive) | -0.166 | 0.622 | 0.959 | -0.12
18 | CC(=O)OC[C@H]1O[C@H](CCON=C(C)CCN2CCc3nc(-c4ccccc4)c(-c4ccccc4)cc3C2)C=C[C@@H]1OC(C)=O | 1.25 | -1.92 (inactive) | -0.757 (inactive) | -4.46 (inactive) | 1.26 | 0.901 (inactive) | -0.0258 | 0.169 | 0.0346 | -0.0549
19 | CCOC(=O)NN=C1C[C@@H](O)[C@@H](O)[C@@H]2[C@@H]3C(=O)N(C[C@@H]4CCCO4)C(=O)[C@@H]3CC[C@@H]12 | 0.0939 | 0.822 (inactive) | -0.408 (inactive) | 0.256 (inactive) | 0.375 | 0.757 (inactive) | -0.0458 | 0.642 | 0.697 | -0.0681
20 | CCOC(=O)[C@H](CC(C)C)NC(=O)CCC1CC(OC(=O)NCc2cccc3ccccc23)CC2(CCCC(COC(=O)NCCN3CCOCC3)O2)O1 (stereo not given in full) | 1.57 | -1.26 (inactive) | 0.557 (inactive) | -1.04 (inactive) | 2.36 | -0.737 (inactive) | -0.173 | 0.344 | 1.11 | -0.0828
21 | CCOC(=O)CCN1C(=O)[C@H]2[C@H]3[C@H](O)[C@H](O)CC(=NOC[C@@H](O)COCc4ccco4)[C@@H]3CC[C@H]2C1=O | 0.163 | 0.133 (inactive) | -0.226 (inactive) | -0.0839 (inactive) | 0.545 | 0.383 (inactive) | 0.0814 | -0.298 | -0.62 | -0.0764
22 | CO[C@H]1COC(=O)[C@H](C)NC(=O)[C@@H](C)COC(=O)CC=C[C@@H]1C | 0.748 | -0.156 (inactive) | 0.473 (inactive) | -0.564 (inactive) | -0.498 | 0.2 (inactive) | -0.103 | 0.3 | 0.674 | -0.02
23 | COC(=O)CC=C[C@@H](C)[C@H](OC)c1ccccc1Br | 0.0909 | 0.703 (inactive) | -0.636 (inactive) | -0.417 (inactive) | 0.154 | 0.469 (inactive) | -0.188 | 0.462 | -0.105 | -0.113
24 | CN(C)c1ccc(C(O)C2C=CC3C(=O)N(c4ccccc4)C(=O)C3N2Nc2ccccc2F)cc1 (stereo not given) | 1.09 | 0.0194 (inactive) | -13.6 (active) | 1.7 (inactive) | 2.21 | -0.457 (inactive) | -0.166 | -0.318 | 0.443 | 0.0904
25 | C[C@@H]1C=CCC(=O)OC[C@H](C)C(=O)N2CCC[C@H]2C(=O)OC1 | 1.54 | -0.407 (inactive) | 0.334 (inactive) | 0.356 (inactive) | 0.0414 | 0.325 (inactive) | -0.0971 | 1.7 | 0.677 | 0.228
26 | CCN1C(=O)[C@H]2[C@H]3[C@H](O)C=CC(=O)[C@@H]3CC[C@H]2C1=O | -0.777 | 0.0131 (inactive) | -0.373 (inactive) | -0.624 (inactive) | 0.0819 | 0.255 (inactive) | -0.0961 | 0.701 | 0.705 | -0.094
27 | CO[C@H]1COC(=O)[C@@H]2CCCN2C(=O)CC=C[C@@H](C)[C@H](OC)COC(=O)CC=C[C@@H]1C | 1.54 | -1.94 (inactive) | -1.32 (inactive) | -0.611 (inactive) | -0.361 | -0.323 (inactive) | -0.0208 | 1.48 | 0.991 | 0.34
28 | CC(CCN1CCc2nc(-c3ccccc3)c(-c3ccccc3)cc2C1)=NOC[C@@H](C)[C@H](OCc1ccccc1)C(C)C | -0.299 | -0.511 (inactive) | -1.17 (inactive) | -3.43 (inactive) | 0.628 | -0.518 (inactive) | -0.195 | -0.179 | -2.07 | -0.25
29 | O=C1[C@H]2[C@H]3[C@H](O)[C@H](O)CC(=NOC[C@@H](O)COCc4ccco4)[C@H]3CC[C@H]2C(=O)N1Cc1ccc2c(c1)OCO2 | 1.29 | -0.285 (inactive) | -0.279 (inactive) | -1.09 (inactive) | -0.829 | 0.617 (inactive) | -0.29 | 0.154 | -0.0875 | -0.0039
